Active and inactive are the calls of the source. How the source made its calls: active means hit-call score of the fitted dose curve at least 0.9, where 1 is the maximum; inactive means score below 0.9.

Outcome and AC50 data for 4 molecules are collected here from PubChem BioAssay (EPA / NIEHS).

The nature of experiment [1]: ATG_GRE_CIS: Attagene CIS-FACTORIAL HepG2 Assay for human Glucocorticoid Response Elements (GRE) (AID 2282947). Particulars: HepG2 GRE cis-reporter, Attagene multiplex mRNA; actives raise or lower the signal. An outline of the steps: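 Following 24 h chemical exposure of transiently transfected HepG2 cells, total RNA was reverse-transcribed and reporter cDNA amplified, fluorescently labelled and sized by capillary electrophoresis. Signal gain or loss was fitted relative to DMSO vehicle.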

Experiment [2] can be described thus: ATG_ISRE_CIS: Attagene CIS-FACTORIAL HepG2 Assay for human Interferon Regulatory Factor 1 (IRF1) binding to an Interferon-Stimulated Response Element (ISRE) (AID 2282948). Particulars: HepG2 ISRE cis-reporter (Attagene), mRNA transcription readout; actives raise or lower the signal. An outline of the steps: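 Transiently transfected HepG2 cells carrying cis-element reporter units, dosed 24 hours. Reporter mRNA quantified by RT-PCR, fluorescent primer extension, HpaI digestion and capillary electrophoresis. Bidirectional fitting relative to DMSO.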

The nature of experiment [3]: ATG_M_32_CIS: Attagene CIS-FACTORIAL HepG2 Assay for M32 Transcription Factor (Internal Marker) (AID 2282949).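 Further: background control marker of the multiplexed CIS panel rather than a real target.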 Particulars: HepG2 Attagene cis-factorial M32 reporter, mRNA; actives raise or lower the signal. An outline of the steps: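 HepG2 cells transiently transfected with multiplexed cis-regulated reporter units, dosed 24 h. Reporter mRNA quantified by RT-PCR, 6-FAM labelling, HpaI digestion and capillary electrophoresis; bidirectional fit vs DMSO.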

The nature of experiment [4]: ATG_M_06_CIS: Attagene CIS-FACTORIAL HepG2 Assay for M06 Transcription Factor (Internal Marker) (AID 2282950). Particulars: HepG2 Attagene CIS-FACTORIAL M06 internal marker reporter; actives raise or lower the signal. A digest of the protocol:
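Fluorescence-labelled RT-PCR products from cis-promoter reporter units, cut with HpaI and resolved by capillary electrophoresis, give the signal. Cells are human HepG2, dosed for 24 h. Serves as background control, fitted relative to DMSO.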

Experiment [5] has as its target Hepatocyte nuclear factor 6 (Homo sapiens) (UniProt Q9UBC0). Put plainly: ATG_HNF6_CIS: Attagene CIS-FACTORIAL HepG2 Assay for human Hepatocyte Nuclear Factor 6 (HNF6) (AID 2282952). Particulars: HepG2 Attagene cis-factorial HNF6 reporter transcription; actives raise or lower the signal. A digest of the protocol:
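HepG2, transient MRTU transfection (cis promoters); 24 h chemical exposure; total RNA → oligo(dT) RT → PCR → 6-FAM labelling → HpaI cut → CE; bidirectional fit vs DMSO.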

Experiment [6] concerns the target Heat shock factor protein 1 (Homo sapiens) (UniProt Q00613). As to the kind of experiment: ATG_HSE_CIS: Attagene CIS-FACTORIAL HepG2 Assay for human Heat Shock Transcription Factor 1 (HSE) (AID 2282953). Particulars: HepG2 HSE cis-reporter, Attagene RNA transcription; actives raise or lower the signal. A digest of the protocol:
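After a 24 h incubation with test chemical, transfected HepG2 cells were harvested for RNA; reporter transcripts were measured by RT-PCR and capillary electrophoresis. Values reflect gain or loss of signal relative to DMSO.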

Experiment [7] in a line: ATG_MRE_CIS: Attagene CIS-FACTORIAL HepG2 Assay for human Metal Responsive Element (MRE) (AID 2282954). Particulars: HepG2 MRE cis-reporter transcription, Attagene multiplex; actives raise or lower the signal. An outline of the steps:
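Step one: transfect HepG2 with cis-regulated reporter units. Step two: dose 24 h. Step three: isolate RNA, RT-PCR, 6-FAM label, HpaI digest, capillary electrophoresis. Fit bidirectionally to DMSO.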

Experiment [8] can be described thus: ATG_PBREM_CIS: Attagene CIS-FACTORIAL HepG2 Assay for human Phenobarbital-responsive Enhancer Module (PBREM) (AID 2282955). Particulars: HepG2 PBREM cis-reporter, Attagene multiplexed transcription; actives raise or lower the signal. A digest of the protocol: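 Endogenous transcription factors in human liver HepG2 cells drive a PBREM cis-element reporter, whose transcript level after 24 h treatment is quantified by RT-PCR with capillary electrophoresis; activity fitted in both directions against DMSO.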

For experiment [9], the target named is Paired box protein Pax-6 (Homo sapiens) (UniProt P26367). Put plainly: ATG_Pax6_CIS: Attagene CIS-FACTORIAL HepG2 Assay for human Paired Box 6 (PAX6) (AID 2282956). Particulars: HepG2 CIS-FACTORIAL PAX6 reporter transcription, RNA readout; actives raise or lower the signal. An outline of the steps:
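HepG2 cells transiently transfected with cis-promoter-driven multiplexed reporter units sensing endogenous transcription factor activity; 24 h chemical exposure. Reporter mRNA quantified by RT-PCR, 6-FAM labelling, HpaI digestion and capillary electrophoresis; bidirectional fit versus DMSO baseline.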

Experiment [10] is described as follows: ATG_PXRE_CIS: Attagene CIS-FACTORIAL HepG2 Assay for human Pregnane X Receptor Element (PXRE) (AID 2282957). Particulars: HepG2 Attagene CIS-FACTORIAL PXRE reporter, mRNA; actives raise or lower the signal. A digest of the protocol:
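Transfect HepG2 with MRTUs (cis promoter elements); dose chemical, incubate 24 h; isolate RNA, RT with oligo(dT), PCR, 6-FAM label, HpaI cut, CE. Gain/loss fit vs DMSO.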

Experiment [11] is described as follows: ATG_PPRE_CIS: Attagene CIS-FACTORIAL HepG2 Assay for human Peroxisome Proliferator-activated Response Element (PPRE) (AID 2282958). Particulars: HepG2 PPRE cis-element reporter, Attagene transcription factor profiling; actives raise or lower the signal. An outline of the steps: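 HepG2, transient MRTU transfection (cis promoter elements, endogenous TFs). 24 h dosing. RNA → oligo(dT) RT → PCR → 6-FAM primer extension → HpaI digest → CE. Bidirectional fit vs DMSO.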

A short description of experiment [12]: ATG_RORE_CIS: Attagene CIS-FACTORIAL HepG2 Assay for human RAR-related Orphan Receptor Element (RORE) (AID 2282959). Particulars: HepG2 Attagene cis-factorial RORE reporter, mRNA; actives raise or lower the signal. A digest of the protocol:
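Transient MRTU transfection of human HepG2 liver cells (FuGene 6); 24 h compound exposure; TriZol RNA, oligo(dT) RT, PCR, FAM labeling, HpaI cut, CE fragment analysis. DMSO = negative control/baseline.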

Experiment [13] is described as follows: ATG_Sox_CIS: Attagene CIS-FACTORIAL HepG2 Assay for human SRY-box transcription factor (SOX) (AID 2282960). Particulars: HepG2 Attagene cis-factorial SOX reporter, mRNA; actives raise or lower the signal. A digest of the protocol: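 Endogenous factor activity in human liver HepG2 cells carrying transfected cis-regulated reporter units. RNA taken 24 h post-dose, reverse-transcribed, PCR-amplified and sized by capillary electrophoresis. Gain or loss of signal fitted relative to DMSO.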

The target in experiment [14] is Transcription factor Sp1 (Homo sapiens) (UniProt P08047). As to the kind of experiment: ATG_Sp1_CIS: Attagene CIS-FACTORIAL HepG2 Assay for human Specificity Protein 1 (Sp1) (AID 2282961). Particulars: HepG2 Sp1 cis-reporter transcription, actives raise or lower the signal. An outline of the steps: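 Transient MRTU-transfected HepG2, 24 h compound exposure. Total RNA → oligo(dT) RT → PCR of reporter → 6-FAM primer extension → HpaI digest → CE. Endpoint fitted both directions vs DMSO.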
Sequence of Transcription factor Sp1 (Homo sapiens) (P08047 whole entry, looked up): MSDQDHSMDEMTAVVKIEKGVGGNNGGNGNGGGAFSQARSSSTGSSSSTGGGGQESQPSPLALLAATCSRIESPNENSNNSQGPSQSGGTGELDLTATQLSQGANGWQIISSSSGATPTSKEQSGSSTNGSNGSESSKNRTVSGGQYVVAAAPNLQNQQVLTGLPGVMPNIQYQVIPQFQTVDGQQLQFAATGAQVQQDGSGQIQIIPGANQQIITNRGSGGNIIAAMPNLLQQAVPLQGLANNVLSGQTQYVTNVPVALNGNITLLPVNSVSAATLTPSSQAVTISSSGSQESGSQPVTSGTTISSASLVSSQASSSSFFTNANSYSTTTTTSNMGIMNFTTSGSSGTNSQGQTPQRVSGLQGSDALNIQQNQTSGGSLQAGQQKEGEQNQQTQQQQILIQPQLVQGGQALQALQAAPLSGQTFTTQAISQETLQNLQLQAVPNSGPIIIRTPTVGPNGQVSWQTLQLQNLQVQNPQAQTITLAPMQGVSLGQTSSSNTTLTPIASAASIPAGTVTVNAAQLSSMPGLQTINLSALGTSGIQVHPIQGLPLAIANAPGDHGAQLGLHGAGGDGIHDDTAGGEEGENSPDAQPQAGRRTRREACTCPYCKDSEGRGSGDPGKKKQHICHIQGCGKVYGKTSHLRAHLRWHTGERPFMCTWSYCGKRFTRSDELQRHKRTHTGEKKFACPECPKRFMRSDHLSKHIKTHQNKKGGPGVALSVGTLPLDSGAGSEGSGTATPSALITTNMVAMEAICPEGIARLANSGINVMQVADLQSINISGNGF

Experiment [15] is described as follows: ATG_SREBP_CIS: Attagene CIS-FACTORIAL HepG2 Assay for human Sterol Regulatory Element Binding (SREBP) (AID 2282962). Particulars: HepG2 Attagene cis-factorial SREBP reporter, mRNA; actives raise or lower the signal. A digest of the protocol:
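HepG2 cells transiently transfected with multiplexed cis-promoter reporter units sensing endogenous transcription factors; reporter mRNA measured 24 h after dosing by RT-PCR, 6-FAM labeling, HpaI digestion and capillary electrophoresis. Bidirectional fit versus DMSO.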

Experiment [16] can be described thus: ATG_TA_CIS: Attagene CIS-FACTORIAL HepG2 Assay for human TA Basal Promoter (AID 2282964). Particulars: HepG2 Attagene CIS-factorial TA basal promoter reporter; actives raise or lower the signal. An outline of the steps: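 Multiplexed mRNA reporter assay, HepG2, 24 h. Reporter cDNA amplified, 6-FAM primer-extended, HpaI-cut, CE-sized; DMSO = negative control and baseline.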

A short description of experiment [17]: ATG_TCF_b_cat_CIS: Attagene CIS-FACTORIAL HepG2 Assay for human T-Cell-Factor with beta-catenin (TCF/b-cat) (AID 2282965). Particulars: HepG2 TCF/beta-catenin cis-reporter transcription, actives raise or lower the signal. An outline of the steps:
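Using capillary electrophoresis as the read-out, labelled reporter cDNA fragments from transiently transfected HepG2 were sized and quantified. Exposure lasted 24 hours; activity in either direction was referenced to DMSO.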

In experiment [18] the target is Signal transducer and activator of transcription 3 (Homo sapiens) (UniProt P40763). Put plainly: ATG_STAT3_CIS: Attagene CIS-FACTORIAL HepG2 Assay for human Signal Transducer and Activator of Transcription 3 (STAT3) (AID 2282963). Particulars: HepG2, Attagene cis-factorial STAT3 reporter transcription; actives raise or lower the signal. An outline of the steps: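 Transcript-level reporter assay. HepG2 transient MRTU transfection, 24 h exposure, fluorescence detection after RT-PCR and CE; DMSO baseline.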
Sequence of Signal transducer and activator of transcription 3 (Homo sapiens) (P40763 whole entry, looked up): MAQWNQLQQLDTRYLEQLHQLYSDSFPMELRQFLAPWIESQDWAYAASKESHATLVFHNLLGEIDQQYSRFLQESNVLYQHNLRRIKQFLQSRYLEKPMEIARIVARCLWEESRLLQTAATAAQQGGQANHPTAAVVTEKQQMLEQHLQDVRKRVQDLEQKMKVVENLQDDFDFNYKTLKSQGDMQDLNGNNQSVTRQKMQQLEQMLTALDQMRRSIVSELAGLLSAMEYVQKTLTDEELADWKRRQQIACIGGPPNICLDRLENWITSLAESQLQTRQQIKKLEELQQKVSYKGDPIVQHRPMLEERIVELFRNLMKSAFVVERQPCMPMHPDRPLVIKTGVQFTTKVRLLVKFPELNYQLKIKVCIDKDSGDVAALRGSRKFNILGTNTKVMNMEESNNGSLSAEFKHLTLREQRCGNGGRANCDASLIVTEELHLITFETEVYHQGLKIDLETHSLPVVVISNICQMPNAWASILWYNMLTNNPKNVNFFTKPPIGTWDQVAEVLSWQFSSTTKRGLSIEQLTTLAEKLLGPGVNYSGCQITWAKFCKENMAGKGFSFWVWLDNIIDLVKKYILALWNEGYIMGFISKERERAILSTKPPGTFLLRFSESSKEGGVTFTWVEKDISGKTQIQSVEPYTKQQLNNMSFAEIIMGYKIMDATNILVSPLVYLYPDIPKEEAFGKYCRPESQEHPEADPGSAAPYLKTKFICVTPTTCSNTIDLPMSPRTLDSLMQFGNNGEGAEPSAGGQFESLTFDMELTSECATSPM

The target in experiment [19] is Hypoxia-inducible factor 1-alpha (Homo sapiens) (UniProt Q16665). As to the kind of experiment: ATG_HIF1a_CIS: Attagene CIS-FACTORIAL HepG2 Assay for human Hypoxia Inducible Factor 1 (HIF1A) (AID 2282951). Particulars: HepG2 Attagene cis-factorial HIF1a reporter transcription; actives raise or lower the signal. An outline of the steps:
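Transient MRTU transfection of human HepG2 liver cells, 24 h compound treatment, then total RNA isolation, oligo(dT) reverse transcription, PCR amplification, fluorescent labelling and capillary electrophoresis of reporter fragments. Gain or loss relative to DMSO.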

Sequence of Heat shock factor protein 1 (Homo sapiens) (Q00613 whole entry, looked up): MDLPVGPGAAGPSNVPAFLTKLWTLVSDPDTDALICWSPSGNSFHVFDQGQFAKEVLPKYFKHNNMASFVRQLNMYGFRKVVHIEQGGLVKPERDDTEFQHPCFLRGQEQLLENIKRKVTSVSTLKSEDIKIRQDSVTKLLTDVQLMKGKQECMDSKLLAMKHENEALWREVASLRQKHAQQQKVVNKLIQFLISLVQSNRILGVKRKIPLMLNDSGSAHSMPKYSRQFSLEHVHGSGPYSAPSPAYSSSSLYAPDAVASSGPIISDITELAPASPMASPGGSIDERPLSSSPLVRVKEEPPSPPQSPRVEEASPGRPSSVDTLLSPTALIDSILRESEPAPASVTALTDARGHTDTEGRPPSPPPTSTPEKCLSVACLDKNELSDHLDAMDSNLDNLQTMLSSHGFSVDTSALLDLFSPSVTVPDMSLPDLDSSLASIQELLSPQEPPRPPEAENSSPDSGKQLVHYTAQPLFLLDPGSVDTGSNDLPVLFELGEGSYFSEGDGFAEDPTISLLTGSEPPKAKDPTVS
Sequence of Paired box protein Pax-6 (Homo sapiens) (P26367 whole entry, looked up): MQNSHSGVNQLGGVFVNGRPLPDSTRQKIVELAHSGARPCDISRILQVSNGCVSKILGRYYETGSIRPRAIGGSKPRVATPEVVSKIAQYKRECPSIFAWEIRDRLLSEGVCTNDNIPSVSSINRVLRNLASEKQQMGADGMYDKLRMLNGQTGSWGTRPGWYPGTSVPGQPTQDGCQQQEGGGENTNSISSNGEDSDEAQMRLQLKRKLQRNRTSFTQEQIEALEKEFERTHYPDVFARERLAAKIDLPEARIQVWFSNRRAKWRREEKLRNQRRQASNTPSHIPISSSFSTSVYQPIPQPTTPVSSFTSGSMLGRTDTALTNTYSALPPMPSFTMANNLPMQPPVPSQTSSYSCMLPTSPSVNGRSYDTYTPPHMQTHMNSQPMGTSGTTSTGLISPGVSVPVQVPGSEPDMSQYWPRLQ
Sequence of Hepatocyte nuclear factor 6 (Homo sapiens) (Q9UBC0 whole entry, looked up): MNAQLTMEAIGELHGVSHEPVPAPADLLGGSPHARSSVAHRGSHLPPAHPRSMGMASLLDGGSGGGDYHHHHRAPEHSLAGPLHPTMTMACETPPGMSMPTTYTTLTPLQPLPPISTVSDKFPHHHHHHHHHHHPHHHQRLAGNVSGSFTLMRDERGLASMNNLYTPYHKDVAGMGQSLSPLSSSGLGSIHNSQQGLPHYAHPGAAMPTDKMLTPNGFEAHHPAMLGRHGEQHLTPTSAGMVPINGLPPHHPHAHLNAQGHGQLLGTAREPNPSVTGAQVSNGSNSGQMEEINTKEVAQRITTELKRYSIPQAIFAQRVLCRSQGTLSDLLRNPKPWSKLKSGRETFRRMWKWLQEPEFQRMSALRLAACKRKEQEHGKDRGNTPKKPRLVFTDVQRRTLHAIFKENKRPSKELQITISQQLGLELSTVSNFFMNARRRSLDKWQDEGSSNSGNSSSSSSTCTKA
Sequence of Hypoxia-inducible factor 1-alpha (Homo sapiens) (Q16665 whole entry, looked up, the tested form may be a part): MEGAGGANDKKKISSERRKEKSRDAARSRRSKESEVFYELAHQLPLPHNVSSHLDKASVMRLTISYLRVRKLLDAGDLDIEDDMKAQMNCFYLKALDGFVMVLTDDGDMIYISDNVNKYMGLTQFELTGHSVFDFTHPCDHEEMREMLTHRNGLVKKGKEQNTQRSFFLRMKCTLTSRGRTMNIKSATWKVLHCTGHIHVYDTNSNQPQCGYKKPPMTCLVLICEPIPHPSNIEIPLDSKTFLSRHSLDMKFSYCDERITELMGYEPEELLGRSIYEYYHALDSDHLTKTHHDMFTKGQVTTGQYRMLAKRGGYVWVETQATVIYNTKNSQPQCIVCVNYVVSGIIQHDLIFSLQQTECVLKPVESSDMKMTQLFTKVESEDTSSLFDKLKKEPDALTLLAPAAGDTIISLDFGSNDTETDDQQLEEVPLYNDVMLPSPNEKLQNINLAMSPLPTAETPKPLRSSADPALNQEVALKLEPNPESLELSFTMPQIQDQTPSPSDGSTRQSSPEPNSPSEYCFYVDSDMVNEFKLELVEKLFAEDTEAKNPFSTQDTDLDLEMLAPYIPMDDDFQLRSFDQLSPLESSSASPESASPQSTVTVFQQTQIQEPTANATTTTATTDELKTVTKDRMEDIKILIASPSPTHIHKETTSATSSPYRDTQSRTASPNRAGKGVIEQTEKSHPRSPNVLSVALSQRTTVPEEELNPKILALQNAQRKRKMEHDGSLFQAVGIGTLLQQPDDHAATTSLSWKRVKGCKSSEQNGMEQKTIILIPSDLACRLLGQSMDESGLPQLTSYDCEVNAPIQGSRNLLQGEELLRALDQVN

As to `CC1=CCC(O)(C(C)C)CC1` (centres undefined), the molecule was classed as inactive in experiment [1], in experiment [2], in [3], in experiment [4], in experiment [5] and in [6]. The result in [7], in experiment [8], in experiment [9], in experiment [11], in experiment [12] and in [13] was inactive. Further, the molecule was classed as inactive in experiment [14], in experiment [15], in experiment [16] and in [17]. Moreover, the AC50 (in general, the midpoint of the concentration-response curve, whichever way the signal moves) in [10] was 39.1 µM (active).

As to `CC1CC(OC(=O)c2ccccc2O)CC(C)(C)C1` (centres undefined), the outcome in experiment [1], in [2], in experiment [4], in [5], in experiment [6] and in experiment [7] was inactive. Further, the result in experiment [8], in [9], in [11], in experiment [12], in [13] and in experiment [14] was inactive. The outcome in experiment [15], in experiment [18], in experiment [16] and in experiment [17] was inactive. For the same molecule, in experiment [10], the AC50 is 25.8 µM (active).

`C=CC[N+](C)(C)CC=C`: the outcome in [1], in [2], in [3], in [4], in experiment [5] and in experiment [7] was inactive. Also, the outcome in [9], in experiment [10], in experiment [11], in [12], in [13] and in experiment [14] was inactive. Further, the molecule was classed as inactive in experiment [15], in experiment [18], in [16] and in experiment [17].

As to `CCCCCCCCCCCCCCCC(=O)O`, the outcome in experiment [1], in [2], in experiment [4], in experiment [19], in experiment [5] and in experiment [6] was inactive. For the same molecule, the molecule was classed as inactive in experiment [7], in experiment [8], in experiment [9], in experiment [13], in experiment [14] and in [15]. Moreover, the call in experiment [18] was inactive. The concentration at half-maximal activity (AC50) in experiment [10] was 25.3 µM (active).
